# In article PMC7862700, “An all-to-all approach to the identification of sequence-specific readers for epigenetic DNA modifications on cytosine”:
# Columns and labels:
# Experiment in all cases: DAPPL (digital affinity profiling via proximity ligation, sequencing); 10 mM Tris-HCl pH 7.5, 50 mM NaCl, 1 mM DTT, 4% glycerol, room temperature, 30 min; GST-TFs on glutathione beads, 16-mer random dsDNA library, 0.1% formaldehyde crosslink after washing; high values mean tight binding
# Conditions in all cases: protein: recombinant; tags: N-terminal GST; dsDNA, one strand shown
# FLI1 = target: T1, FLI1 (Homo sapiens, UniProt Q01543 1-452)
# T1 sequence: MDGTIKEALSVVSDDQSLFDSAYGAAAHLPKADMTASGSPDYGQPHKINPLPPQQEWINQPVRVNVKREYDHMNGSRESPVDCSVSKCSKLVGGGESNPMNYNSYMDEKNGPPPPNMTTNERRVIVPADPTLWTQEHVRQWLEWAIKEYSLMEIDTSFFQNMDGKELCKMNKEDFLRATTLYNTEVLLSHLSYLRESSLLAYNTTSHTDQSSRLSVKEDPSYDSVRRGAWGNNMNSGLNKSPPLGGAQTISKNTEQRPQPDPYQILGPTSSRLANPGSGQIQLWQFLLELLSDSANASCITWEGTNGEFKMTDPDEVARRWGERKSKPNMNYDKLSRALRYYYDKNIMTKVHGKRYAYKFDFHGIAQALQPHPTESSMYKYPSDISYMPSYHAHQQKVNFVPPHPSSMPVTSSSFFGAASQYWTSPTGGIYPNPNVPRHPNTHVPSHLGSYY
# How it was run: (§1)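 Binding signal is given per hexamer as its read frequency for a factor divided by its frequency in the tag-only sample. GST-fused human transcription factors were expressed in yeast, captured on glutathione beads, barcoded with DNA and pooled with that sample, then incubated with 200 nmole of a 16-mer random double-stranded DNA library in Tris/NaCl/DTT/glycerol buffer for 30 min at room temperature. The pools were then washed, crosslinked, proximity-ligated, amplified by PCR and sequenced on an Illumina NextSeq500.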
# ELK1 = target: T2, ELK1 (Homo sapiens, UniProt P19419 1-428)
# T2 sequence: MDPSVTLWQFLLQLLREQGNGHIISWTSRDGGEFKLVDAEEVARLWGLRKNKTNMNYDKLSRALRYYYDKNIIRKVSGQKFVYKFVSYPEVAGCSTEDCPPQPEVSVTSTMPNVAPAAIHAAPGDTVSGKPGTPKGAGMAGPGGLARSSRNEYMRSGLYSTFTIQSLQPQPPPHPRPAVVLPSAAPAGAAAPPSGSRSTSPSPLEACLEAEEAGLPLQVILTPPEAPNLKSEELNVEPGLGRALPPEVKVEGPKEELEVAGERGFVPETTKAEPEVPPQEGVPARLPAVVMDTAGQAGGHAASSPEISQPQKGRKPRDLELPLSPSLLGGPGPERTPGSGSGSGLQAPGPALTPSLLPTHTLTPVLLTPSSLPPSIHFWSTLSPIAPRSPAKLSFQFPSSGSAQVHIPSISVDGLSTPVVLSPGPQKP
# How it was run: as §1
# GABPA = target: T3, GABPA (Homo sapiens, UniProt Q06546 1-454)
# T3 sequence: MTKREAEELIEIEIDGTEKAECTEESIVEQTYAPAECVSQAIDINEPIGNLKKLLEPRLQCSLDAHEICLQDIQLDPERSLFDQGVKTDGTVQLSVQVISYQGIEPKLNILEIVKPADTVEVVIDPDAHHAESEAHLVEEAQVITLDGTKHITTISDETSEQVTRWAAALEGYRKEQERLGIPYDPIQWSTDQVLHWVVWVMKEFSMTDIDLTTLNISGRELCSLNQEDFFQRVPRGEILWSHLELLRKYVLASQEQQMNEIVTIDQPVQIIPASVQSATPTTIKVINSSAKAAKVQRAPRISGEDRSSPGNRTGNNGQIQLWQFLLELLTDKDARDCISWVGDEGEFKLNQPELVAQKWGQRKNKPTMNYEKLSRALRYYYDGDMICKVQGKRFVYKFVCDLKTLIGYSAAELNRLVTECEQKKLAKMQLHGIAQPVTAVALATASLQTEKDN
# How it was run: as §1
# ERG = target: T4, ERG (Homo sapiens, UniProt P11308 1-479)
# T4 sequence: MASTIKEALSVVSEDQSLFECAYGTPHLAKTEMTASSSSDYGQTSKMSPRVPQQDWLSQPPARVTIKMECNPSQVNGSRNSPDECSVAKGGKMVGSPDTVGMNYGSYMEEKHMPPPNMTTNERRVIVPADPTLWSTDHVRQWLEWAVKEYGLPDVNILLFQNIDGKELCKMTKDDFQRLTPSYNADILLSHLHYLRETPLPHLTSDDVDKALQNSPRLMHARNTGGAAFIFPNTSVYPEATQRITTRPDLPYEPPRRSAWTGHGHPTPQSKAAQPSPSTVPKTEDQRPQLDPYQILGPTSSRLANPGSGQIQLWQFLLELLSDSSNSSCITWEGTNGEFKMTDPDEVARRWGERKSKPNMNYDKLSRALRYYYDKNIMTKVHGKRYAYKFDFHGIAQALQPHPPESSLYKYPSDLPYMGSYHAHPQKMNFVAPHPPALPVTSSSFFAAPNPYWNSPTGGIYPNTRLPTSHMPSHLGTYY
# How it was run: as §1
# ELF1 = ELF1 (Homo sapiens, UniProt P32519 1-619)
# Chain of ELF1 (P32519 whole entry): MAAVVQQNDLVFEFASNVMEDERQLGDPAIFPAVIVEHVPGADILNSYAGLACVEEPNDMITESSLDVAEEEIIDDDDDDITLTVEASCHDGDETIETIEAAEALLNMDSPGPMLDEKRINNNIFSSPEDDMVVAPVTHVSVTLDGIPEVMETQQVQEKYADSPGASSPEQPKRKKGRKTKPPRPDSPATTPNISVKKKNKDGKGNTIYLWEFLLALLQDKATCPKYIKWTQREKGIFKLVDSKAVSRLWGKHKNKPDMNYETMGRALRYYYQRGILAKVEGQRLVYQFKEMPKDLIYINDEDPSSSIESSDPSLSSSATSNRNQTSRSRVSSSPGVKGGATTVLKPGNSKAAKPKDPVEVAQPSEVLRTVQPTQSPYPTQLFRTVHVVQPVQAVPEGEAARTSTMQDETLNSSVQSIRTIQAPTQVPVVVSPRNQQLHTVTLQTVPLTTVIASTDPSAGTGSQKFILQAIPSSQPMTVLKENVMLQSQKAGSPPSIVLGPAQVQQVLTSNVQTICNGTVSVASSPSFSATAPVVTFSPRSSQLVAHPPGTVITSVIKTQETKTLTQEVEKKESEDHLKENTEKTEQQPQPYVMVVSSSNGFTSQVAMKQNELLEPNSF
# How it was run: as §1
# EHF = target: T5, EHF (Homo sapiens, UniProt Q9NZC4 1-300)
# T5 sequence: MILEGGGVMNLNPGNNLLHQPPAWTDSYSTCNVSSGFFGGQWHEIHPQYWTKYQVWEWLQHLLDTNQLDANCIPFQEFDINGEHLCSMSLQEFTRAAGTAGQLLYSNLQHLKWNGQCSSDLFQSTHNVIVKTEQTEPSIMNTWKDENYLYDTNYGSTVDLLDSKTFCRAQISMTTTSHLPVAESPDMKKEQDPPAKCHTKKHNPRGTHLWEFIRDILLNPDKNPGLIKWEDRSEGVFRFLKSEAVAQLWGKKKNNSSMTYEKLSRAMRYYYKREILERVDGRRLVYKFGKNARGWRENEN
# How it was run: as §1
# SPI1 = SPI1 (Homo sapiens, UniProt P17947 1-270)
# How it was run: as §1
# SPIB = SPIB (Homo sapiens, UniProt Q01892 1-262)
# Chain of SPIB (Q01892 whole entry): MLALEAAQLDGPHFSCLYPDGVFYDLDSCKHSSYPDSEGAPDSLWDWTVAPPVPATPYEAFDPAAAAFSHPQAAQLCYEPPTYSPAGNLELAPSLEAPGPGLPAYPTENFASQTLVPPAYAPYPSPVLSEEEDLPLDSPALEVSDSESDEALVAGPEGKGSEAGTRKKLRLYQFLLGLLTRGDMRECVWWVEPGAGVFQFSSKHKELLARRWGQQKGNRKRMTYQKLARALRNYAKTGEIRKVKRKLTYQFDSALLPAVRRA
# How it was run: as §1
# ELK3 = target: T6, ELK3 (Homo sapiens, UniProt P41970 1-407)
# T6 sequence: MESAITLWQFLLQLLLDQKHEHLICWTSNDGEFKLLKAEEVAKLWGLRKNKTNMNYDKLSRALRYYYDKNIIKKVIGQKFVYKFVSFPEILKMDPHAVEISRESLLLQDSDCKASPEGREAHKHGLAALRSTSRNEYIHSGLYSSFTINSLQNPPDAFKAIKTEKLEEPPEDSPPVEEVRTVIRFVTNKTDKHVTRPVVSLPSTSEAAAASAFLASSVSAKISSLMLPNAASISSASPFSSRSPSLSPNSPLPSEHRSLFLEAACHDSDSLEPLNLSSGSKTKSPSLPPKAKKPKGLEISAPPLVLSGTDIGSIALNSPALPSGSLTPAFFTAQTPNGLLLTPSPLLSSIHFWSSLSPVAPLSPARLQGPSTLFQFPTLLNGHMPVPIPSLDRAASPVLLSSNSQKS
# How it was run: as §1
sequence,measurement,setting,value
CTATGC,binding signal,FLI1,"1.41 fold enrichment (6-mer frequency, TF over GST control)"
same,binding signal,ELK1,"1.56 fold enrichment (6-mer frequency, TF over GST control)"
same,binding signal,GABPA,"1.53 fold enrichment (6-mer frequency, TF over GST control)"
same,binding signal,ERG,"1.39 fold enrichment (6-mer frequency, TF over GST control)"
same,binding signal,ELF1,"1.47 fold enrichment (6-mer frequency, TF over GST control)"
same,binding signal,EHF,"1.31 fold enrichment (6-mer frequency, TF over GST control)"
same,binding signal,SPI1,"1.38 fold enrichment (6-mer frequency, TF over GST control)"
same,binding signal,SPIB,"1.48 fold enrichment (6-mer frequency, TF over GST control)"
same,binding signal,ELK3,"1.4 fold enrichment (6-mer frequency, TF over GST control)"
